# Shiga inhibitor – A qHTS for Small Molecule Inhibitors of Shiga Toxin. inhibition, % at 38.7 µM. AID 2315, 2010. 290,000 tested, 9.2% active. Vero cells, Shiga toxin protein synthesis inhibition reporter; in the data active = inhibition mostly above about 28%, no sharp cut-off; inactive = mostly below about 43%; note: 0% is about no effect
# Sm TGR block – qHTS Assay for the Inhibitors of Schistosoma Mansoni Peroxiredoxins; Schistosoma mansoni thioredoxin glutathione reductase (TGR), Q962Y6; purified TGR, DTNB reduction, TNB absorbance 405 nm; Potency, µM (titrated, usually from 114 µM), for the others: at the highest dose activity change, negative = inhibition, most hits filed as inhibitors; 360,000 tested, 3% active; AID 485364, 2010; active = well fitted inhibition curve with a large enough effect; inconclusive = small, poorly fitted or top-dose-only effect; inactive = no such curve, though single readings can be large or run the other way; note: potency is the fitted concentration of half-maximal effect; % is set by controls: 0 for no effect and ±100 for the full control effect; nearly all actives have a fitted effect of over 60% in size
#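 Kinetic colorimetric format: TGR-catalysed, NADPH-driven DTNB reduction monitored via TNB absorbance. Enzyme dispensed at 20 nM; compound exposure 15 min at room temperature before reaction start.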
# CHX counter – Cycloheximide Counterscreen for Small Molecule Inhibitors of Shiga Toxin; cell reporter, cycloheximide protein synthesis inhibition counterscreen; max response, %; 300,000 tested, 12% active; in the data active = max response mostly above about 13%, no sharp cut-off; inactive = mostly below about 14%; note: read at 38.3 µM for the half of the compounds with a filed dose; 0% is about no effect
# FMDV inh – High Throughput Screening for Foot and Mouth Disease Virus Antivirals; FMDV antiviral cell-based qHTS; Potency, µM (highest dose often 57.9 µM), for the others: at the highest dose activity change, negative = inhibition, usual class: inhibitors; 410,000 tested, 1.2% active; AID 1159524, 2015; calls by dose curve; tested in HEK293T cells; note: read-out not given here; potency is the fitted concentration of half-maximal effect; % is set by controls: 0 for no effect and ±100 for the full control effect; nearly all actives have a fitted effect of over 45% in size
# An asterisk follows results filed as active; ? = inconclusive; . = not tested or not shown; + = active, no number; [ ] = dose if it differs, or a comment. The list is not random: actives were taken first. Their share in the collection is about 12%.
SMILES,Shiga inhibitor,Sm TGR block,CHX counter,FMDV inh
CCc1nc(SCCO)c2oc3ccccc3c2n1,16,5%,2,-23%
Cc1cc(NC(=O)/C=C/c2ccccc2Cl)n(-c2nc3ccccc3[nH]2)n1,1,-5%,14*,-24%
COc1ccc(-c2cc(C(F)(F)F)nc(SCC(=O)N3CCCCC3)n2)cc1,.,1%,.,-5%
Cn1c(=O)oc2cc(S(=O)(=O)NCCN3CCc4ccccc4C3)ccc21,-5,4%,-2,5.6µM*
Cc1csc2nc(CNC(=O)C3CCCCC3)cn12,10,-1%,13*,22%
CCOc1ccc(NC(=O)Cn2cc(C(=O)c3ccccc3)c(=O)c3cc4c(cc32)OCCO4)cc1,.,5%,.,?
N#C/C(=C/C=C/c1ccccc1)C(=O)Nc1ccccc1,23,0%,6,30%
O=C1NN(c2ccccc2)C(=O)/C1=C\c1coc2ccc(O)cc2c1=O,20,16µM*,11,?
Cc1cccc(C(=O)O/N=C(\N)c2ccc(Br)cc2)c1,63,-24%,56*,25%
COc1ccc(NC2CCCN(C(=O)CN3CCOC3=O)C2)cc1 (configuration not stated),62*,-18%,38*,5%
C=CCn1cccc(C(=O)Nc2ccc(OC)c(OC)c2)c1=O,28,0%,36,30%
CCOc1ccc(CC(=O)Nc2nccs2)cc1,12,-8%,20*,14%
CCC12CN3CC(C)(CN(C1)C3c1c(C)[nH]c3ccccc13)C2=O (configuration not stated),.,1%,.,-26%
O=C(COC(=O)c1ccccc1Cl)Nc1nccs1,18,5%,11*,.
CCOC(=O)c1cc(-c2ccccc2)n(-c2cccc(C(=O)Nc3cccc(SC)c3)c2)c1C,.,12%,.,10%
Cc1ccccc1NC(=O)c1csc2c1CCCC2,100*,3%,41*,46%
Cc1cccc(/C=C\c2ccccc2)n1,.,.,.,27%
Cc1ccccc1/C=C/c1nc2ccccc2c(=O)n1CCc1ccccc1,-2,-3%,-3,?
NC(=O)C1CCN(C2CC(=O)N(c3cccc(F)c3)C2=O)CC1 (configuration not stated),16,35µM*,9,-21%
Cc1ccc(-c2nc3sc(CCNC(=O)c4ccc(Br)o4)c(C)n3n2)cc1,.,12%,.,8%
CCn1cc(/C=C/C(=O)Nc2ccc(C)cc2Br)cn1,+,5%,29*,9%
COc1ccccc1CNc1nc2c(S(=O)(=O)c3ccc(C)c(C)c3)nnn2c2ccc(Cl)cc12,.,-2%,.,-11%
CCCOc1cccc(C2c3c(oc4ccc(F)cc4c3=O)C(=O)N2c2nc(C)c(C(C)=O)s2)c1 (configuration not stated),.,-2%,.,-4%
COc1cc(C)nc(Oc2ccc(=O)[nH]n2)n1,42,-1%,22*,-20%
O=C1NC(=S)S/C1=C\c1ccc(SCc2ccccc2)o1,-8,?,-3,?
SMILES,Shiga inhibitor,Sm TGR block,CHX counter,FMDV inh
Cc1ccc(Nc2nc3ccccc3c(=O)s2)cc1C,-1,-9%,-3,31%
CCOc1ccc(NC(=O)Nc2ccc3nsnc3c2)cc1,32,0%,33*,20%
Cc1[nH]n(C(N)=S)c(=O)c1N=Nc1cccc(Cl)c1,60*,?,32*,51%
O=c1cc(-c2ccccc2)n2c(SCc3c(F)cccc3Cl)nnc2[nH]1,.,9%,.,9%
O=C(Nc1nccs1)c1ccc(Br)o1,69*,-3%,33*,.
Cn1c(-c2ccc(-c3ccccc3)cc2)c[nH]c1=S,69*,0%,31*,20%
O=C1c2ccccc2-c2n[nH]c3cccc1c23,.,.,.,8%
Cc1ccc(C)c(NC(=O)N2CCN(C(=O)c3nsc4ccccc34)CC2)c1,.,-16%,.,?
CN(C(=O)COc1ccccc1C(=O)NCCOc1ccccc1)c1ccccc1,-10,12%,-3,8.9µM*
C/C(CC(=O)Nc1ccc(OCc2ccccc2)cc1)=N\NC(=O)C(=O)Nc1cccc(C)c1,-2,-1%,28*,16%
O=C(Nc1nc(-c2ccncc2)cs1)c1ccc(F)cc1,-6,1%,6,-2%
Cc1ccccc1/C=C/c1nc2ccccc2c(=O)n1Cc1ccccc1,8,3%,-3,-22%
Cc1ccc(C(=O)N2CC=C(c3ccccc3)CC2)o1,.,28µM*,.,1%
CCCCC(=O)Nc1ccc(NC(=O)C2CC2)cn1,33,-1%,11,52%
CSc1ccc(Cl)c(C(=O)NCCOc2ccccc2)c1,34,-1%,26*,2%
Cc1ccc(-c2ccc(CCC(=O)O)n2Cc2ccco2)cc1,6,35µM*,-1,7%
O=c1[nH]c(SCc2ccc(Cl)cc2)nc2[nH]ncc12,27,-1%,19*,4%
O=C(CSc1nc(C2CC2)nc2ccccc12)Nc1ccccc1Cl,-7,0%,-2,?
O=C(NCC(c1ccco1)S(=O)(=O)c1ccc(Cl)cc1)c1ccccc1F (configuration not stated),.,2.5µM*,.,20%
CCC(CC)C(=O)Nc1cc(C(=O)NCCc2ccccc2)ccc1Cl,16,1%,33*,.
CCOC(=O)C1CCCN(C2CC(=O)N(c3ccc(NC(C)=O)cc3)C2=O)C1 (configuration not stated),-5,45µM*,4,-14%
COc1ccc(NC(=O)CSc2nc(SC)ns2)cc1,89*,-2%,19*,29%
CCOC(=O)CCc1c(C)c2ccc(OCc3nn[nH]n3)cc2oc1=O,23,-28%,-5,-10%
COc1cccc(C2=NN(S(C)(=O)=O)C(c3cn(-c4ccccc4)nc3-c3cccs3)C2)c1 (configuration not stated),.,-11%,.,30%
CC(C)C[C@@H](C(=O)O)N(Cc1cccc(CN([C@@H](CC(C)C)C(=O)O)S(C)(=O)=O)c1)S(C)(=O)=O,-4,-1%,-2,-17%
COc1cccc(C(=O)N(Cc2cc3cc4c(cc3nc2N(C)C)OCO4)CC2CCCO2)c1 (configuration not stated),.,.,.,11%
N#CC1(NC(=O)COC(=O)c2ccccc2[N+](=O)[O-])CCCCC1,.,-1%,.,21%

# Bioassay records: PubChem BioAssay, National Center for Advancing Translational Sciences (NCATS)
